According to PubChem BioAssay:

test system: Chordin-like protein 2 (CHRDL2); assay: compounds binding chordin-like 2 – biochemical, small-molecule microarray, 635 nm fluorescence, primary screen (AID 1126); conditions: fluorescence 635 nm, higher = more signal;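 note: printed compound slides probed with Chrdl2 protein at 4 µg/mL for 1 h at 4 C; score merges 667 nm emission intensity with signal to noise over three replicate slides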

Row | SMILES | composite z-score
1 | O[C@@H](Cc1ccccc1)[C@H]1C2C=CCCC=C2CN1Cc1cccc(Cl)c1 (some centres undefined) | 0.595
2 | COCCOC(=O)N1C(=O)[C@@]2(c3cc(C#CCNC(N)=O)ccc31)[C@H](C(=O)N1CCN(c3ncccn3)CC1)[C@H]1C(=O)O[C@H](c3ccccc3)[C@H](c3ccccc3)N1[C@@H]2c1ccc(OCCO)cc1 | 0.0879
3 | COCCOC(=O)N1C(=O)[C@@]2(c3cc(C#CCNC(N)=O)ccc31)[C@H](C(=O)Nc1nc3ccccc3s1)[C@H]1C(=O)O[C@H](c3ccccc3)[C@H](c3ccccc3)N1[C@@H]2c1ccc(OCCO)cc1 | 1.34
4 | CC(C)C(O)C1C=CC2C(=O)N(c3ccccc3)C(=O)C2N1Nc1ccc([N+](=O)[O-])cc1 (centres undefined) | -0.565
5 | CCOC(=O)C[C@H]1[C@H](OC(=O)c2ccccc2-c2ccccc2)[C@@H](NC(=O)CC(C)C)c2cc(OCCCO)ccc2N1C(=O)Cc1ccc(OC)cc1 | 0.246
6 | C=C(CCCC)/C(=C/C[C@H](OC(C)=O)c1ccccc1OCCO)c1cc(C(=O)OC)ccc1OC | -0.193
7 | C=CCC(OC(C)=O)[C@@H]1[C@@H](N(Cc2ccc(-c3ccccc3)cc2)C(=O)Cc2ccc(OC)cc2)c2cc(OCCCO)ccc2N1C(=O)Cc1ccc2ccccc2c1 (some centres undefined) | -0.0169
8 | COc1ccc(CCNC(=O)[C@@]2(Sc3ccc(C)cc3)CC(=O)N(C3Cc4ccccc4C3)[C@@H]2c2ccc(CO)cc2I)cc1 | -0.235
9 | COC(=O)[C@@]1(Cc2ccccc2)N=C(c2ccc(OCCCO)cc2)O[C@H]1c1ccccc1 | 0.0607
10 | COCCOC(=O)N1C(=O)[C@@]2(c3cc(C#CCC(C(=O)OC)C(=O)OC)ccc31)[C@H](c1ccccc1OCCO)N1[C@H](c3ccccc3)[C@H](c3ccccc3)OC(=O)[C@H]1[C@@H]2C(=O)N1CCN(c2ncccn2)CC1 | 1.04
11 | C=C(CCCC)/C(=C/C[C@@H](OC(=O)c1ccncc1)c1ccc(OCCO)cc1)c1cc(C(=O)OC)ccc1OC | 0.0685
12 | CCCCN1CC=CC23O[C@@H]4C=CCCOC(=O)C4[C@H]2C(=O)N(CCCCCCO)[C@@H]3C1=O (some centres undefined) | -1
13 | CN(C)CCCC[C@@H]1NC(=O)[C@H]2C[C@@H](C(=O)NCCCCCCN)[C@@H](c3ccc(O)cc3)N2C1=O | 1.04
14 | COc1ccc(-c2cc3c(c(-c4ccc(Oc5ccccc5)cc4)n2)[Si](C(C)C)(C(C)C)OC3)cn1 | -0.0581

target: Concanavalin-A (Canavalia ensiformis) (UniProt P02866); assay: compounds binding concanavalin A lectin – biochemical, small-molecule microarray, Alexa647 label, 635 nm, artefact control for SMM control protein annotation, primary screen (AID 1127); conditions: ConA-A647 binding fluorescence, higher = more signal;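 note: z combines 667 nm emission intensity with signal-to-noise across three replicate slides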
Sequence (P02866 whole entry, looked up): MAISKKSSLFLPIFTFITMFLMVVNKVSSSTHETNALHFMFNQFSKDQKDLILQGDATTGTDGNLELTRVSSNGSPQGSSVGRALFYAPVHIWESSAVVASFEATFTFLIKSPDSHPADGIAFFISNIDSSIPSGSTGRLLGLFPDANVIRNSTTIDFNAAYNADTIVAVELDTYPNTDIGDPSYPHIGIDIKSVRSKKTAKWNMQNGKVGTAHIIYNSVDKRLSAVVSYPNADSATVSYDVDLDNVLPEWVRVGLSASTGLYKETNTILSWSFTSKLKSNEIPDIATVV

Row | SMILES | composite z-score
15 | CC#CC(=O)Oc1ccccc1C=CC(=O)OCC | 0.502
16 | CC(C)CNC(=O)[C@@]1(Cc2ccccc2I)c2ccccc2C(=O)N(C2CCCCC2)[C@H]1c1ccc(CO)cc1 | 0.565
17 | O=C(c1ccccc1)N1C(=O)[C@]2(COC(c3ccc(OCCCO)cc3)=N2)Cc2ccccc21 | 1.16
18 | CC(C)(C)OC(=O)CC[C@]1(C(=O)N2CCOCC2)N=C(c2ccc(OCCCO)cc2)O[C@H]1c1ccccc1N=[N+]=[N-] | 0.973
19 | COCCOC(=O)N1C(=O)[C@@]2(c3cc(C#CCC(C(=O)OC)C(=O)OC)ccc31)[C@H](c1ccccc1OCCO)N1[C@H](c3ccccc3)[C@H](c3ccccc3)OC(=O)[C@H]1[C@@H]2C(=O)NC[C@H](O)c1ccccc1 | 1.16
20 | COCCCNC(=O)[C@]1(CCC(=O)OC(C)(C)C)N=C(c2ccc(OCCCO)cc2)O[C@@H]1c1ccccc1CN=[N+]=[N-] | 1.12
21 | CCOC(=O)C1=C[C@@H](C(C)(C)C)N(S(=O)(=O)c2ccc(C)cc2)[C@H]1c1ccc(F)cc1 | 0.819
22 | COc1cc(NN2C(C(O)c3ccco3)C=CC3C(=O)N(c4ccccc4)C(=O)C32)cc(OC)c1OC (centres undefined) | 0.498
23 | CCC(CC)C(O)C1C=CC2C(=O)NC(=O)C2N1Nc1ccc(Cl)cc1Cl (centres undefined) | 1.06
24 | CCCC[C@H]1OB(O)C[C@H]2C1=C(COC)Cn1c(=O)n(-c3ccccc3)c(=O)n12 | -0.317
25 | C=C(COC)/C(=C/C[C@@H](OC(C)=O)c1ccc(OCCO)cc1)c1cnc2ccccc2c1 | 1.14
26 | CN(C)C(=O)[C@@]1(CCS(=O)(=O)c2ccccc2)COC(c2ccc(OCCCO)cc2)=N1 | 0.469
27 | CCCCCCc1nc(-c2ccc(OC)nc2)cc2c1[Si](C(C)C)(C(C)C)O[C@H]2c1ccccc1 | 0.0837
28 | O=C(CS)NCCCCCCNC(=O)[C@@H]1C[C@@H]2C(=O)N[C@@H](Cc3ccccc3)C(=O)N2[C@@H]1c1cccc(OCCO)c1 | 1.15
29 | COC(=O)[C@@]1(Cc2ccc(OC)cc2)[C@H]2c3cc(C(=O)N(C)C)n(Cc4ccc(S(C)(=O)=O)cc4)c3C[C@H]2CN1C(=O)c1ccccc1 | -1.06
30 | O=C1C[C@@](C(=O)NC2CC2)(c2ccc([N+](=O)[O-])cc2)[C@@H](c2ccc(CO)cc2I)N1C1CCCCC1 | 1.04
31 | CN1C=C(C(=O)OCCS(C)(=O)=O)C(C(=O)OCCS(C)(=O)=O)=CC(c2ccc(CO)cc2)=CC1C1CC1 (centres undefined) | 0.168
32 | O=C1NC(=O)C2C1C=CC(C(O)c1cc(C(F)(F)F)cc(C(F)(F)F)c1)N2Nc1ccccn1 (centres undefined) | 0.297

Row | SMILES | composite z-score
33 | CN(C)CCCCCCNC(=O)[C@@H]1C[C@@H]2C(=O)N[C@@H](Cc3ccccc3)C(=O)N2[C@@H]1c1ccc(O)cc1 | 1.21
34 | Cc1nc2cc(Br)ccc2c(=O)o1 | 0.724
35 | O=C(NC1CC1)[C@@H]1c2ccccc2C(=O)N(Cc2ccccc2Cl)[C@H]1c1ccc(CO)cc1 | 1.02
36 | O[C@@H](Cc1ccccc1)[C@H]1C2C=CCCC=C2CN1Cc1cccc(Cl)c1 (some centres undefined) | 0.609
37 | COCCOC(=O)N1C(=O)[C@@]2(c3cc(C#CCNC(N)=O)ccc31)[C@H](C(=O)N1CCN(c3ncccn3)CC1)[C@H]1C(=O)O[C@H](c3ccccc3)[C@H](c3ccccc3)N1[C@@H]2c1ccc(OCCO)cc1 | 1
38 | COCCOC(=O)N1C(=O)[C@@]2(c3cc(C#CCNC(N)=O)ccc31)[C@H](C(=O)Nc1nc3ccccc3s1)[C@H]1C(=O)O[C@H](c3ccccc3)[C@H](c3ccccc3)N1[C@@H]2c1ccc(OCCO)cc1 | 0.994
39 | CC(C)C(O)C1C=CC2C(=O)N(c3ccccc3)C(=O)C2N1Nc1ccc([N+](=O)[O-])cc1 (centres undefined) | 0.726
40 | CCOC(=O)C[C@H]1[C@H](OC(=O)c2ccccc2-c2ccccc2)[C@@H](NC(=O)CC(C)C)c2cc(OCCCO)ccc2N1C(=O)Cc1ccc(OC)cc1 | 0.482
41 | C=C(CCCC)/C(=C/C[C@H](OC(C)=O)c1ccccc1OCCO)c1cc(C(=O)OC)ccc1OC | -0.701
42 | C=CCC(OC(C)=O)[C@@H]1[C@@H](N(Cc2ccc(-c3ccccc3)cc2)C(=O)Cc2ccc(OC)cc2)c2cc(OCCCO)ccc2N1C(=O)Cc1ccc2ccccc2c1 (some centres undefined) | -1.7
43 | COc1ccc(CCNC(=O)[C@@]2(Sc3ccc(C)cc3)CC(=O)N(C3Cc4ccccc4C3)[C@@H]2c2ccc(CO)cc2I)cc1 | -1.26
44 | COC(=O)[C@@]1(Cc2ccccc2)N=C(c2ccc(OCCCO)cc2)O[C@H]1c1ccccc1 | 0.889
45 | COCCOC(=O)N1C(=O)[C@@]2(c3cc(C#CCC(C(=O)OC)C(=O)OC)ccc31)[C@H](c1ccccc1OCCO)N1[C@H](c3ccccc3)[C@H](c3ccccc3)OC(=O)[C@H]1[C@@H]2C(=O)N1CCN(c2ncccn2)CC1 | 1.12
46 | C=C(CCCC)/C(=C/C[C@@H](OC(=O)c1ccncc1)c1ccc(OCCO)cc1)c1cc(C(=O)OC)ccc1OC | 0.249
47 | CCCCN1CC=CC23O[C@@H]4C=CCCOC(=O)C4[C@H]2C(=O)N(CCCCCCO)[C@@H]3C1=O (some centres undefined) | -0.254
48 | CN(C)CCCC[C@@H]1NC(=O)[C@H]2C[C@@H](C(=O)NCCCCCCN)[C@@H](c3ccc(O)cc3)N2C1=O | 1.04
49 | COc1ccc(-c2cc3c(c(-c4ccc(Oc5ccccc5)cc4)n2)[Si](C(C)C)(C(C)C)OC3)cn1 | 0.478
